Cycloheximide cs – affects cycloheximide protein synthesis inhibition readout, counter-screen; max response, %; cell reporter, cycloheximide protein synthesis inhibition counterscreen; 12% of 300,000 active; in the data active = max response mostly above about 13%, no sharp cut-off; inactive = mostly below about 14%; also: read at 38.3 µM for the half of the compounds with a filed dose; 0% is about no effect
RE007 growth inh – less growth of the S. pombe RE007 Vpr strain | 0.21% of 360,000 active | S. pombe RE007 Vpr strain, BacTiter-Glo ATP luminescence, 24 h | Potency, µM (series often up to 92.2 µM), inactives show at the top dose activity change, negative = less growth, hits mostly inhibitors | AID 651644; active = well fitted falling curve with a large enough effect; inconclusive = small, poorly fitted or top-dose-only effect; inactive = no such curve, though single readings can be large or run the other way; also: potency is read from the fitted curve at half-maximal effect; % is scaled to controls: 0 for no effect and ±100 for the full control effect; nearly all actives have a fitted effect of over 50% in size
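Fission yeast strain RE007, carrying one chromosomally integrated HIV-1 vpr copy, was seeded at OD 0.01 in PMG+AL medium with 23 nL pinned compound. After 24 h at 30 °C and 99% humidity, viability was read by BacTiter-Glo luminescence.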
LmPK inh – LmPK (Leishmania mexicana) enzyme inhibition. Potency, µM (doses to about 57.5 µM), without a hit: at the highest dose activity change, negative = inhibition, usual class: inhibitors. AID 1721. Q27686. 0.37% of 290,000 active. purified LmPK, Kinase-Glo ATP luminescence, 1 h; also: potency is read from the fitted curve at half-maximal effect; % is scaled to controls: 0 for no effect and ±100 for the full control effect
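In 50 mM imidazole pH 7.2 with 7 mM MgCl2, LmPK (0.1 nM) turned over PEP (0.5 mM) and ADP (0.1 mM) for 1 h at room temperature. Luciferase read-out of ATP.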
FBPA Giardia inh – blocks Giardia fructose-bisphosphate aldolase activity; A8B2U2; 0.71% of 290,000 active; purified Giardia FBPA; Potency, µM (series often up to 59.6 µM), inactives show top-dose activity, negative = inhibition, actives largely listed as inhibitors; also: potency is read from the fitted curve at half-maximal effect; % is scaled to controls: 0 for no effect and ±100 for the full control effect; nearly all actives have a fitted effect of over 55% in size
Target sequence (A8B2U2 whole entry, looked up): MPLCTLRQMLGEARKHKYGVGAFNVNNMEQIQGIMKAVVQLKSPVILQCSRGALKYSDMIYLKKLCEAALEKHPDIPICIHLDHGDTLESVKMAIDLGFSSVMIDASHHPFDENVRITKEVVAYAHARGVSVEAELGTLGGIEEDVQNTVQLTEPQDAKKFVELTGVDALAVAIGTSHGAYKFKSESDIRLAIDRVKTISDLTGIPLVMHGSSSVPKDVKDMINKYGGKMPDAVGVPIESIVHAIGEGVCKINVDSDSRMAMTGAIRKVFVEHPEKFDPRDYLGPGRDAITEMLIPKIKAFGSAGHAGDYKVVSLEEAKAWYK
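Giardia FBPA (40 nM reagent) was preincubated 10 min at RT with compound (up to 57.5 uM final), then substrate plus GAPDH/TPI/NAD/arsenate coupling system with diaphorase/resazurin was added; resorufin fluorescence (525/598 nm) was read after 20 min.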
Tb PYK inh – inhibitors of Trypanosoma brucei pyruvate kinase; Q57TT1; Potency, µM (series often up to 76.8 µM), without a hit: at the top dose activity, negative = inhibition, most hits filed as inhibitors; AID 624173; TbPYK enzyme, Kinase-Glo Plus ATP luminescence, 45 min; 0.12% of 410,000 active; also: potency is read from the fitted curve at half-maximal effect; % is scaled to controls: 0 for no effect and ±100 for the full control effect; nearly all actives have a fitted effect of over 50% in size
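Screened from lowest to highest concentration, compounds were pinned into TbPYK/substrate mixtures, and ADP (130 uM final) was added. Plates sat at room temperature for 45 min prior to Kinase-Glo Plus detection by luminescence.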
Shiga toxin inh – blocks Shiga toxin action in Vero cells; Vero cells, Shiga toxin protein synthesis inhibition reporter; inhibition, % at 38.7 µM; 9.2% of 290,000 active; AID 2315; in the data active = inhibition mostly above about 28%, no sharp cut-off; inactive = mostly below about 43%; also: 0% is about no effect
* hit, by the source's call; i = inactive; ? = inconclusive; . = no result given; + = active, no number; [ ] = another dose, or the depositor's remark. This excerpt belongs to a sample that is enriched for hits. Unless noted, calls follow the shape of the dose curve; as a rule, active = well fitted curve in the direction sought with a large enough effect; inconclusive = small, poorly fitted or top-dose-only effect, or another doubt; inactive = no such curve, though single readings can be large; an effect the other way counts as inactive or inconclusive.

SMILES	Cycloheximide cs	RE007 growth inh	LmPK inh	FBPA Giardia inh	Tb PYK inh	Shiga toxin inh
Cc1cccc(NC(=O)Nc2ccc(C#N)cc2)n1	17.6*	-2.7%	1.4%	-9.0%	3.9%	17.3
Cc1cccc(N=C2NC(=O)/C(=C\c3cccs3)S2)c1	33.7*	-14.6%	-1.8%	1.1%	-4.7%	67.5*
Cc1cccc(CSc2nc(=O)c3c(n2C)NC(=O)CC3c2cc(F)cc(F)c2)c1 (configuration not stated)	.	.	.	.	1.0%	.
O=C(CSc1nc2cc(Cl)ccc2o1)Nc1ccc(N2CCOCC2)cc1	30.8*	-16.0%	3.1%	12.2%	-7.5%	71.7*
CCC1CC=CC2C1C(=O)N(Cc1ccccc1)C2c1ccoc1 (configuration not stated)	15.7	.	.	-15.2%	.	12.6
Cc1cc(NC(=O)Nc2ccc(F)c(Cl)c2)no1	28.4*	2.2%	-2.1%	-1.4%	9.4%	28.8*
COc1cccc(NC(=O)Cn2c(=O)n(-c3ccccc3)c(=O)c3c4c(sc32)CCCC4)c1	.	.	.	.	2.6%	.
O=C(NC(O)C(=O)c1ccc(F)cc1)c1ccc(F)cc1 (configuration not stated)	-2.9	4.9%	-6.1%	7.9%	-10.8%	-2.2
CCC(C)NC(=O)CSc1nc2ccsc2c(=O)n1NC(=O)c1ccccc1 (configuration not stated)	27.7	0.0%	-2.2%	-0.6%	-4.8%	32.9
CC(=O)Nc1cccc(-c2csc(N)n2)c1	-2.2	-11.6%	0.2%	0.8%	-2.9%	30.5
O=C(CSCc1c(Cl)cccc1Cl)Nc1ccc2c(c1)OCO2	7.6	10.9%	2.1%	-6.7%	-2.4%	28.7
COc1ccc(OC)c(-n2c(-c3cc(-c4ccc(F)cc4)n[nH]3)n[nH]c2=S)c1	-8.8	-13.5%	14.1µM*	3.0%	?	-8.7
Cc1ccc(CN(C(=O)Cn2nnc3ccccc32)C(C(=O)NCc2ccco2)c2cccs2)cc1 (configuration not stated)	18.8*	21.2%	0.5%	-10.0%	-6.8%	57.4*
O=C(CCSc1ccccc1)Nc1ccccc1C(=O)N1CCCC1	5.4	-12.4%	2.2%	1.4%	4.3%	-5.9
COc1cc(OC)c(C(=O)NCC2CCCO2)cc1OC (configuration not stated)	0.3	22.7%	1.3%	-1.0%	4.5%	1.1
Cc1ccc(-c2cc(C(=O)Nc3cc([N+](=O)[O-])ccc3C)no2)cc1F	.	.	.	.	5.5%	.
CCCCCCCCCCCCCC[C@@H](O)[C@@H](O)[C@@H](N)CO	4.3	.	.	10.1%	.	-18.4
CCc1ccc(C2C(C(=O)Nc3ccc(Cl)cc3)=C(C)Nc3ncnn32)cc1 (configuration not stated)	.	.	.	.	0.4%	.
COc1ccc(-n2c(COc3cccc4ccccc34)nnc2SCC(=O)NCc2ccco2)cc1	25.3*	5.2%	6.0%	-7.7%	6.3%	67.5
CCCOC1(C(F)(F)F)NC(=O)N(c2cccc(Cl)c2)C1=O (configuration not stated)	.	.	.	.	-2.6%	.
CC(C)(C)C(=O)NC(=O)Nc1ccccc1C(F)(F)F	10.8*	-2.9%	3.9%	3.6%	-0.9%	20.3
CCCCCC1CCC(c2ccc(/C(N)=N/O)cc2)CC1 (configuration not stated)	-1.5	-2.5%	5.7%	0.9%	-0.2%	-5.3
CC(=C1C(=O)c2ccccc2C1=O)N1CCN(c2ccc(F)cc2)CC1	13.7*	2.9%	1.8%	-14.8%	-9.9%	32.6*
O=C(Nc1ccc(Cl)cn1)c1ccccc1[N+](=O)[O-]	18.4*	-4.1%	-0.3%[11.5 µM]	0.4%	-9.3%	44.6
COc1ccccc1N1CCN(/N=C\c2ccccc2)CC1	56.6*	2.8%	20.8%	-10.6%	4.8%	.
SMILES	Cycloheximide cs	RE007 growth inh	LmPK inh	FBPA Giardia inh	Tb PYK inh	Shiga toxin inh
CCCCCN(C(=O)NC(=O)Nc1ccc(C)cc1)S(=O)(=O)c1ccccc1	19.8*	-5.0%	0.9%	3.2%	-1.4%	2.9
O=[N+]([O-])c1ccc(-c2nc(-c3ccncc3)no2)cc1	18.3*	-8.1%	2.3%	3.7%	3.8%	37.3*
Cc1ccc(/C=C2\SC(N)=NC2=O)s1	15.3	14.5%	-0.2%	-0.3%	-7.4%	12.5
CCn1c(=O)c2cc(C(=O)NC3CCC(C)CC3)sc2c2ccccc21 (configuration not stated)	.	.	.	.	-2.6%	.
CC1Oc2ccccc2N(CC(=O)NCc2ccccc2)C1=O (configuration not stated)	31.3*	2.3%	-28.2%	0.4%	-2.4%	105.3*
COc1ccc(CCNC(=O)c2ccc3nc(N4CCCCC4)sc3c2)cc1OC	22.1*	-11.5%	-4.0%	4.3%	-3.9%	34.4*
C#CCOC(=O)CN1C(=O)c2cccc3cccc(c23)C1=O	17.8*	-12.0%	11.6%	5.4%	-1.7%	41.1
CCCC(=O)Nc1ccc(Cl)c(NC(=O)c2cccc(OC)c2)c1	7.7	-15.3%	4.8%	-1.6%	-3.5%	-10.6
COc1cc(SC)ccc1C(=O)Nc1ncc(C)s1	-6.6	-17.2%	-4.0%	-19.5%	-7.0%	8.9
CC(C)c1ccc(NC(=O)c2csnn2)cc1	29.8*	11.4%	-14.7%	-8.5%	-1.8%	42.2*
Cc1cc(NC(=O)C(C)SCC(=O)NCc2ccc(F)cc2)no1 (configuration not stated)	.	31.8%	.	.	3.6%	.
C/C(=N/NC(=O)c1cccs1)c1cccc(NC(=O)C2CC2)c1	38.5*	7.3%	1.7%	0.3%	-2.6%	95.4*
O=C(NCc1ccccc1OC(F)(F)F)C1CCC(=O)N(C2CC2)C1 (configuration not stated)	1.1	9.4%	-6.2%	.	-0.9%	-8.4
COc1cc(N2CCC(N3CCN(C)CC3)CC2)ccc1Nc1ncc(Cl)c(Nc2ccccc2S(=O)(=O)C(C)C)n1	.	.	.	.	-24.0%	.
CS(=O)(=O)c1ccc2nc(NC(=O)c3ccccc3Cl)sc2c1	15.4*	15.7%	-5.9%	-24.8%	-4.5%	59.2*
CCOc1ccccc1NC(=O)c1ccc2c(c1)CCN2S(C)(=O)=O	.	.	.	.	-4.3%	.
O=C(Nc1ccc(F)cc1F)c1cc(-c2ccco2)on1	30.7*	9.6%	-6.1%	5.3%	-7.6%	93.3*
CC(C)c1ccc(C(=O)NC(=S)NCc2cccnc2)cc1	16.2*	-7.0%	0.2%	0.0%	-11.3%	+
Cn1c(-c2ccccc2)c(/C=N/NC(=O)c2cccnc2)c2ccccc21	20.7*	16.0%	-1.1%	-4.5%	-5.0%	68.5*
O=C1N=C(N2C=CC(=C3C=CNC=C3)C=C2)/C(=C/N=NC(=O)c2ccccc2)S1	-2.2	-3.0%	-3.2%	-4.1%	-11.2%	29.7
CCCOc1ccccc1-c1nc(SCC(=O)c2ccccc2)n[nH]1	.	.	.	.	-4.9%	.
COc1cccc(CNC(=O)Cn2c(=O)n3nc(-c4cccc(C)c4)nc3c3ccccc32)c1	.	.	.	.	-2.8%	.
CC(=O)Nc1ccc(C)cc1-c1nc2ccccc2n(CC(=O)c2ccc(C)c(C)c2)c1=O	.	.	.	.	0.4%	.
Cc1ccc(NC(=O)c2cnc(SCC(=O)N3CCOCC3)n(C)c2=O)cc1C	.	.	.	.	1.8%	.
COc1ccsc1C(=O)Nc1ccc(F)cc1F	30.0*	-24.0%	1.6%	2.8%	-3.4%	30.9

Screening results as filed in PubChem.
